mcGAS inh – mouse cGAS inhibition by luminescence. hit rate 0.15% among 160,000. Q8C6L5. inhibition, % at 12.5 µM. recombinant cGAS, Kinase-Glo ATP depletion luminescence
hcGAS inh – blocks human cGAS activity; recombinant h-cGAS, ATP depletion, Kinase-Glo luminescence; inhibition, % at 12.5 µM; hit rate 0.081% among 290,000
Target sequence (Q8N884 whole entry, looked up): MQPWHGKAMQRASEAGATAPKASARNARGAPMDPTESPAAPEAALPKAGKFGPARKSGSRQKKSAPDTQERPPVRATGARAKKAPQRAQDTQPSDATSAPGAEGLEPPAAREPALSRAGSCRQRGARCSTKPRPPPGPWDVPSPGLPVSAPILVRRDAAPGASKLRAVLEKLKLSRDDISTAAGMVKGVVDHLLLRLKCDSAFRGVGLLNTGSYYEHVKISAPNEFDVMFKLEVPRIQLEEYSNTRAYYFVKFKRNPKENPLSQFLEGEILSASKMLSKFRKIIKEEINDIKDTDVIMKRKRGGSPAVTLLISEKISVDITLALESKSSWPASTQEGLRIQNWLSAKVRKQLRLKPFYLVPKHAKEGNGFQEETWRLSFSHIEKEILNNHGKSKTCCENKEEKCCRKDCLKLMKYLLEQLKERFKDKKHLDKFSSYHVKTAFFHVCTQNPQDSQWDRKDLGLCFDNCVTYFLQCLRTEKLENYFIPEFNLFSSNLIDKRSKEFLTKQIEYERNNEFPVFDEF
NPYLR7 ag – activates Aedes aegypti NPYLR7 receptor; HEK293T NPYLR7/Galpha15, GCaMP6s calcium fluorescence; activation, % at 10 µM; hit rate 0.15% among 270,000; AID 1259423; in the data active means activation above about 40%
Of the large screens only hits and unclear results are named; the others gave an inactive call; ! = not active in a repeat. In the library only some 0.24% were active in any assay of this set; here they are far more common. Unless noted, no stated cut-off is given here; in the data, active means inhibition above about 40%; inactive means the rest.

N=C(N)c1ccc(OCCCCCOc2ccc(C(=N)N)cc2)cc1	NPYLR7 ag 66! (no result: mcGAS inh)
Cc1ccc(-c2ocnc2C(=O)Nc2ccc(F)c(C(N)=O)c2)cc1	none (no result: mcGAS inh)
CC(C)Oc1ccc(S(=O)(=O)N2CCCCC2)cc1NC(=O)CSc1nncn1C1CC1	mcGAS inh 56
COCCN=Cc1cc(Br)cc(Br)c1O	hcGAS inh 68
CCOc1cccc(/C=C(/C#N)c2nc(C)cs2)c1OC(F)F	none (no result: mcGAS inh)
CC(C)CC(CO)NC(=O)Nc1cccs1 (centres undefined)	none (no result: mcGAS inh)
CC(=O)COc1ccc2c(oc(=O)c3ccccc32)c1C	none
Cc1ccc(CN(Cc2ccc(F)cc2)CC(O)Cc2ccccc2)c(C)c1 (centres undefined)	none
COc1ccc(CCNC(=O)c2ccccc2N2CCC(NC(=O)c3ccc(OC)c(OC)c3)CC2)cc1OC	none
COc1ccc(-c2csc(NC(=O)CCl)n2)c(O)c1	mcGAS inh 59.9
N#CC1C(=N)SC(=N)C(C#N)C1c1cccs1 (centres undefined)	mcGAS inh 70.4, hcGAS inh 74.1
CCCc1ccccc1N1C(=O)CSC1c1ccc(NC(=O)CCl)cc1 (centres undefined)	NPYLR7 ag 41.8
CN(C)Cc1ccccc1Cc1ccccc1	none (no result: mcGAS inh)
CC(C)N1CCc2c(sc(NC(=O)CN3C(=O)CCC3=O)c2-c2nc3ccccc3s2)C1	mcGAS inh 51, hcGAS inh 56
Cc1cc(CO)c(OCCOCCOc2c(CO)cc(C)cc2CO)c(CO)c1	hcGAS inh 61.6 (no result: mcGAS inh)
O=C(O)c1cc2cc(Cl)ccc2[nH]1	none
CCc1nc(-c2ccccc2)nc(N2CCN(C(=O)c3cccs3)CC2)c1Cc1cccc(Cl)c1	none (no result: NPYLR7 ag)
CCCC(=O)N1CCCC1(C)C(=O)Nc1cccc(F)c1 (centres undefined)	none
COc1ccc(S(=O)(=O)NCC2CCCN(C(=O)C3CCOCC3)C2)cc1 (centres undefined)	none
Nc1c(NC(=O)N2CCN(C3CCCC3)CC2)c(-c2ccc(Cl)cc2)nn1-c1ccccc1	hcGAS inh 164 (no result: mcGAS inh)
CCOc1ccc(S(=O)(=O)Nc2cc(Sc3ncn[nH]3)c(O)c3ccccc23)cc1	none
COc1cc(C(=O)C=Cc2ccc(C#N)cc2)ccc1O	mcGAS inh 64.1
CCC(=O)Nc1sc2c(c1-c1nc3ccccc3s1)CCN(C(C)=O)C2	none (no result: mcGAS inh)
O=c1cc(C(F)(F)F)c2ccc(O)cc2o1	NPYLR7 ag 57
COc1cc(OC)cc(C(=O)N2CCC(C(=O)NC3CCCC[C@H]3NC(=O)c3ccccc3)CC2)c1 (some centres undefined)	none
N=C1/C(=C\c2ccco2)C(=O)N=C2SC(Cc3cccs3)=NN12	hcGAS inh 52.0 (no result: mcGAS inh)
O=C(Cn1cncn1)NN=Cc1ccc([N+](=O)[O-])o1	none (no result: mcGAS inh)
Cc1csc(-c2cc3ccc(O)c(CN4CCN(CCO)CC4)c3oc2=O)n1	NPYLR7 ag 69.1 (no result: mcGAS inh)
COc1cccc(-c2nc3ccc(Cl)cn3c2NCc2ccccc2)c1	none
Cc1cc(Cl)ccc1NC(=O)c1nc(C)n2c1CCCC2	none (no result: mcGAS inh)
O=C(CN1CCCC1c1ccccc1)NCc1ccccc1 (centres undefined)	none (no result: mcGAS inh)
Cn1ccc2c(-c3c(-c4ccccc4)ncn3CCN3CCOC3=O)cccc21	none (no result: mcGAS inh)
C=CCOc1c(I)cc(/C=N\NC(=O)COc2nc(C)cc(COC)c2C#N)cc1I	none
CC(NC(=O)C1CCN(C(=O)c2ccc(F)cc2)CC1)c1cccnc1 (centres undefined)	none (no result: mcGAS inh)
Clc1cc2c(c(CSc3nnc(-c4ccccc4)o3)c1)OCOC2	none
Clc1c(-c2nnco2)sc2ccccc12	none (no result: mcGAS inh)
